In PubChem BioAssay AID1159580 (chemical genetic matrix, 2015):
Values joined by “and” are separate entries in the source; they are usually repeats but may differ in a detail not shown here. Identical values can stand only once. Among all 5,500 compounds or so, about 2,000 (36%) were called active. Another 18% or so got no clear call; they are omitted. Cut-off read from the data, not from the text of the source: active = normalized growth mostly below about 0.91 (no sharp cut-off); inconclusive = no clear call, values can overlap the other calls; inactive = mostly above about 0.92. The list shows a part of the results.

Assay: chemical genetic growth profiling, strain panel (AID 1159580);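 note: tested at 20 µM; growth read once vehicle control cultures reached saturation at 30 °C; 1 = growth at the plate median or of vehicle wells; lower values mean less growth of the strain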
Settings: S. cerevisiae deletion strains, growth OD

Measured: normalized growth

C[C@]12CCC3c4ccc(OS(=O)(=O)O)cc4CCC3C1CC[C@H]2O (some centres undefined)
inactive: locus YAL013W, strain DEP1, stronger effect = lower value 0.998 | locus YAL021C, strain ccr4, stronger effect = lower value 0.986 | locus YAL026C, strain drs2, stronger effect = lower value 0.973 | locus YAL030W, strain snc1, stronger effect = lower value 1 | locus YBL061C, strain skt5, stronger effect = lower value 0.969 | locus YBR009C, strain hhf1, stronger effect = lower value 1.04 | locus YBR021W, strain FUR4, stronger effect = lower value 0.983 | locus YBR023C, strain chs3, stronger effect = lower value 0.966 | locus YBR171W, strain sec66, stronger effect = lower value 0.983 | locus YBR229C, strain ROT2, stronger effect = lower value 0.988 | locus YBR231C, strain swc5, stronger effect = lower value 0.993 | locus YBR279W, strain paf1, stronger effect = lower value 0.978 | locus YCL011C, strain gbp2, stronger effect = lower value 0.961 | locus YCL016C, strain dcc1, stronger effect = lower value 0.948 | locus YCL029C, strain bik1, stronger effect = lower value 0.99 | locus YCL061C, strain MRC1, stronger effect = lower value 0.975 | locus YCL069W, strain vba3, stronger effect = lower value 0.985 | locus YCR088W, strain abp1, stronger effect = lower value 0.983 | locus YDL005C, strain med2, stronger effect = lower value 0.984 | locus YDL035C, strain GPR1, stronger effect = lower value 0.991 | locus YDL040C, strain nat1, stronger effect = lower value 0.985 | locus YDL074C, strain BRE1, stronger effect = lower value 1.02 | locus YDL101C, strain DUN1, stronger effect = lower value 0.996 | locus YDL134C, strain PPH21, stronger effect = lower value 0.978 | locus YDL185W, strain tfp1, stronger effect = lower value 0.99 | locus YDL192W, strain arf1, stronger effect = lower value 0.987 | locus YDR001C, strain nth1, stronger effect = lower value 0.974 | locus YDR069C, strain doa4, stronger effect = lower value 0.981 | locus YDR101C, strain arx1, stronger effect = lower value 0.988 | locus YDR137W, strain rgp1, stronger effect = lower value 0.955 | locus YDR150W, strain NUM1, stronger effect = lower value 0.997 | locus YDR159W, strain sac3, stronger effect = lower value 0.984 | locus YDR162C, strain NBP2, stronger effect = lower value 0.986 | locus YDR195W, strain ref2 0.97 | locus YDR297W, strain sur2, stronger effect = lower value 0.986 | locus YDR318W, strain mcm21, stronger effect = lower value 0.986 | locus YDR334W, strain swr1, stronger effect = lower value 0.968 | locus YDR335W, strain msn5, stronger effect = lower value 0.968 | locus YDR388W, stronger effect = lower value 0.986 | locus YDR392W, strain spt3, stronger effect = lower value 0.907 | locus YDR502C, strain sam2, stronger effect = lower value 0.986 | locus YEL003W, strain gim4, stronger effect = lower value 1 | locus YEL037C, strain rad23, stronger effect = lower value 0.989 | locus YEL061C, strain CIN8 (second series), stronger effect = lower value 0.981 | locus YEL061C, strain CIN8, stronger effect = lower value 0.996 | locus YER015W, strain faa2, stronger effect = lower value 0.986 | locus YER016W, strain bim1, stronger effect = lower value 0.942 | locus YER110C, stronger effect = lower value 0.978 | locus YER111C, strain swi4, stronger effect = lower value 0.965 | locus YER155C, strain BEM2 (second series), stronger effect = lower value 1 | locus YER155C, strain BEM2, stronger effect = lower value 0.994 | locus YER167W, strain BCK2, stronger effect = lower value 0.987 | locus YFR010W, strain ubp6, stronger effect = lower value 0.998 | locus YGL078C, strain dbp3, stronger effect = lower value 0.986 | locus YGL086W, strain mad1, stronger effect = lower value 0.988 | locus YGL167C, strain pmr1, stronger effect = lower value 0.973 | locus YGL173C, strain kem1, stronger effect = lower value 0.999 | locus YGL227W, strain vid30, stronger effect = lower value 0.981 | locus YGL240W, strain doc1, stronger effect = lower value 1.01 | locus YGL248W, strain PDE1, stronger effect = lower value 0.997 | locus YGL253W, strain hxk2, stronger effect = lower value 0.953 | locus YGR078C, strain PAC10, stronger effect = lower value 1.01 | locus YGR135W, strain pre9, stronger effect = lower value 0.96 | locus YGR229C, strain SMI1, stronger effect = lower value 1.01 | locus YGR252W, strain gcn5, stronger effect = lower value 0.997 | locus YHR013C, strain ard1, stronger effect = lower value 0.92 | locus YHR027C, strain rpn1, stronger effect = lower value 0.965 | locus YHR030C, strain SLT2, stronger effect = lower value 0.99 and 0.957 | locus YHR079C, strain IRE1 (second series), stronger effect = lower value 0.986 | locus YHR079C, strain IRE1, stronger effect = lower value 0.959 | locus YHR094C, strain hxt1, stronger effect = lower value 0.987 | locus YHR129C, strain ARP1, stronger effect = lower value 0.988 | locus YHR142W, strain chs7, stronger effect = lower value 0.951 | locus YHR200W, strain rpn10, stronger effect = lower value 0.987 | locus YIL066C, strain RNR3, stronger effect = lower value 0.984 | locus YIL073C, strain SPO22, stronger effect = lower value 0.954 | locus YIL125W, strain kgd1, stronger effect = lower value 0.988 | locus YIR030C, strain dcg1, stronger effect = lower value 0.992 | locus YJL092W, strain hpr5, stronger effect = lower value 0.978 | locus YJL095W, strain BCK1 (second series), stronger effect = lower value 0.969 | locus YJL095W, strain BCK1, stronger effect = lower value 1.02 and 0.969 | locus YJL115W, strain asf1, stronger effect = lower value 0.947 | locus YJL129C, strain trk1, stronger effect = lower value 0.911 | locus YJL134W, strain LCB3, stronger effect = lower value 0.993 | locus YJL154C, strain vps35, stronger effect = lower value 0.976 | locus YJL164C, strain tpk1, stronger effect = lower value 0.983 | locus YJL166W, strain qcr8, stronger effect = lower value 0.998 | locus YJL168C, strain set2, stronger effect = lower value 1 | locus YJL187C, strain SWE1 (second series), stronger effect = lower value 1.01
